Pf growth 96h: inhibits malaria parasite growth, 96 h; Potency, µM (titrated, usually from 28.7 µM), most hits filed as inhibitors; P. falciparum luciferase reporter growth, 96 h; 320,000 compounds, 6.9% hits
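Plates of compound plus infected erythrocytes (2% hematocrit, 0.05% parasitemia final) incubate 96 hours, 37 C, 5% CO2. Detection reagent added; reduced luminescence from the parasites' luciferase reporter flags inhibition.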
HCMV antiviral: inhibitors of human cytomegalovirus | AID 1259415 | activity change, negative = inhibition, % at 57.5 µM | HFF cells, HCMV-luciferase reporter, 72 h; hits give low values | 410,000 compounds, 4.5% hits; in the data active means activity change below about -60%; inconclusive means no clear call, values can overlap the other calls; inactive means above about -39%
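HFF cells seeded 16 h at 37C, treated with compounds, infected with luciferase-reporter HCMV at MOI 1 PFU/cell; luciferase read at 72 h post infection, normalized to buffer-only and Salinomycin controls.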
HCV inh: blocks hepatitis C virus; 340,000 compounds, 3.4% hits; Huh7.5.1 HCVcc-Cre infection, luciferase reporter, 44 h; Potency, µM (highest dose often 41.8 µM), hits mostly inhibitors; AID 651820
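Seed cells (1,000/well) for 4 h; treat with compound and infect with HCVcc-Cre, moi about 0.5. Incubate 44 h, then detect luciferase activity.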
Pf growth 48h: P. falciparum growth inhibition at 48 hours (one generation). P. falciparum luciferase growth in erythrocytes, 48 h. Potency, µM (titrated, usually from 28.7 µM), most hits filed as inhibitors. 310,000 compounds, 5.9% hits. AID 504832
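Cell-based growth assay: transgenic P. falciparum expressing firefly luciferase, cultured in red cells within RPMI 1640 containing 0.5% w/v Albumax, 24 mM bicarbonate and gentamycin. A drop in luciferase activity indicates inhibition.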
Numbers stand for hits; i = inactive; ? = inconclusive; nt = not tested or not shown; [ ] = dose if it differs, or a comment. Compounds with a hit are over-represented: about 13% of the library has one in this group of screens. Unless noted, the call rests on the fitted dose curve; in most records, active means well fitted inhibition curve with a large enough effect; inconclusive means small, poorly fitted or top-dose-only effect, or another doubt; inactive means no such curve, though single readings can be large or run the other way.

SMILES	Pf growth 96h	HCMV antiviral	HCV inh	Pf growth 48h
O=C(OCc1nnc(-c2ccccc2)o1)c1ccccc1	i	i	i	i
Cc1cccc(N2CCN(C3C(=O)Nc4ccccc4-n4nnnc43)CC2)c1C (configuration not stated)	nt	i	nt	nt
CN1CCN(C(=O)c2ccc3c(c2)N(Cc2c(F)cccc2Cl)C(=O)c2ccccc2S3)CC1	nt	i	nt	nt
COc1ccccc1CNC(=O)C1CCN(Cc2nc(-c3cccc(Cl)c3)oc2C)CC1	i	i	?	10µM
COc1ccccc1C(=O)Nc1nc2n(n1)C(c1ccc(F)cc1)C=C(c1ccc(Cl)cc1)N2 (configuration not stated)	nt	i	nt	nt
Cc1ccc(-c2noc(C3CCN(S(=O)(=O)c4ccc5c(c4)OCCO5)CC3)n2)o1	?	-96	13µM	?
CCOc1ccc(-c2cc3c(=O)n(CC(=O)NCc4ccc(C)cc4)ccn3n2)cc1	nt	i	nt	nt
Cc1ccc2c(cnn2C(=O)CCC(=O)NCc2cccc(Cl)c2)c1	i	i	i	i
CC1CC(c2ccccc2)n2nc(NC(=O)c3ccco3)nc2N1 (configuration not stated)	8.3µM	i	i	i
Cc1ccc(NC(=O)C2CCCN(S(=O)(=O)c3cccc4nonc34)C2)cc1 (configuration not stated)	2.6µM	i	i	i
CCCCNc1c(-c2ccc(SC(C)CC)c(OC)c2)nc2ccc(C)cn12 (configuration not stated)	?	-94	10µM	3.3µM
Cc1csc2nc(O)c(C(=O)NC3CCCCCC3)c(=O)n12	?	?	?	11.7µM
CC(C)(C)c1cc(CN(CCO)CCO)cc(C(C)(C)C)c1O	nt	i	i	i
COc1cccc(C(=O)OCCCN(C)C)c1	i	i	i	i
CN(C)CCCNS(=O)(=O)c1ccc(NC2CCCCCC2)c([N+](=O)[O-])c1	?	-69	5.6µM	?
CCOc1ccc(NC(=O)N(C2CCCCCC2)C2CCN(C(C)=O)CC2)cc1	i	i	i	i
Cc1ccc(NC(=O)c2nnn(Cc3cccc(C(F)(F)F)c3)c2N)c(C)c1	nt	i	nt	nt
Cc1ccc(C(=O)NCc2ccco2)cc1S(=O)(=O)N1CCCCC1	2.3µM	i	i	?
CCOC(=O)c1c(NC(=O)/C=C/c2ccc(C)cc2)sc(C(C)=O)c1C	nt	i	nt	nt
Cc1c(Cl)cccc1NC(=O)CN1C(=O)COc2ccc(S(=O)(=O)N3CCOCC3)cc21	nt	i	nt	nt
COc1ccc(CCN(Cc2cccs2)S(=O)(=O)c2ccc(-n3cnnn3)cc2)cc1OC	i	?	11.2µM	?
C[C@H](CO)N1C[C@H](C)[C@@H](CN(C)C(=O)Nc2cccc(C(F)(F)F)c2)OCc2cn(nn2)CCCC1=O	nt	i	nt	nt
O=C(CCNS(=O)(=O)c1ccc2c(c1)CCN2C(=O)C1CC1)N1CCN(c2cccc(C(F)(F)F)c2)CC1	nt	-60	nt	nt
Cc1ccc(CCNC(=O)c2ccc(Cn3c(=O)c4cccn4c4cccnc43)cc2)cc1	nt	-60	nt	nt
COc1ccccc1CN1CC(C(=O)NCCc2ccc(C)o2)CCC1=O (configuration not stated)	9.28µM	i	i	i
SMILES	Pf growth 96h	HCMV antiviral	HCV inh	Pf growth 48h
COc1ccc(-c2nn3c(=O)cc(CN4CCN(S(=O)(=O)c5ccc(C)cc5)CC4)nc3s2)cc1	nt	i	nt	nt
O=C(Oc1ccc2c(-c3ccccc3)cc(=O)oc2c1)c1cccs1	i	-67	i	i
Cc1cccc2c1c1ccc3c(c1n2C)C(=O)C=CC3=O	?	i	i	12µM
CCC1CCCCN1C(=O)COC(=O)c1cccs1 (configuration not stated)	nt	?	i	nt
O=C(Nc1ccc(CN2CCOCC2)cc1)c1ccc(-c2cccc(Cl)c2)o1	?	-86	?	1.5µM
CCOc1ccc(S(=O)(=O)Nc2ccc3c(c2)c(C(C)=O)c(C)n3S(=O)(=O)c2ccc(OCC)cc2)cc1	nt	i	nt	nt
CCCOc1ccc(CNC(=O)c2ccc(-n3c(C)cc4c3CCC(C)C4)cc2)cc1 (configuration not stated)	nt	i	nt	nt
COc1ccc(N2C(=O)CSC23C(=O)N(Cc2ccc(C)cc2)c2ccccc23)cc1Cl (configuration not stated)	nt	i	nt	nt
NC(=O)c1sc2nc3c(c(-c4cccnc4)c2c1N)CCC3	?	i	i	i
Cc1ccc(S(=O)(=O)NCC(=O)OCC(=O)N(CCC#N)c2ccccc2)cc1	nt	-64	i	nt
CC(C)CN(CCNC(=O)c1cn(C)c2ccc(S(=O)(=O)N3CCCC3)cc2c1=O)CC(C)C	9.3µM	i	i	i
O=C(CN1C(=O)c2ccccc2S1(=O)=O)N1CCN(c2ccccc2F)CC1	5.9µM	i	i	i
CCc1c(C)nc(SCC(=O)N2CCN(c3ccccc3)CC2)[nH]c1=O	i	i	i	i
COc1ccc2[nH]c(=O)c(C(c3nnnn3C3CCCC3)N3CCN(Cc4ccc5c(c4)OCO5)CC3)cc2c1 (configuration not stated)	?	i	?	12µM
CCOc1ccc(NC(=O)c2cc(S(=O)(=O)NC3CCCC3)ccc2F)cc1	nt	-61	nt	nt
CCc1ccc(NC(=O)Nc2ccon2)cc1	?	i	i	i
O=C(Nc1ccccc1)c1cccc(S(=O)(=O)Nc2cccc(F)c2)c1	nt	i	nt	nt
COc1ccc(CNC(=O)CS(=O)(=O)c2cccc3nsnc23)cc1	nt	i	nt	nt
Cc1csc(NC(=O)CSc2nnc(-c3ccoc3C)o2)n1	i	i	?	i
CN(Cc1ccccc1)c1nc(-c2ccc(F)cc2)cc(C(F)(F)F)n1	nt	i	nt	nt
CCC(CC)NC(=O)Nc1cccc(C)c1C	i	i	i	i
O=C(C1=C(O)C(=O)N(CCc2ccccc2)C1c1cccnc1)c1ccco1 (configuration not stated)	i	i	i	6.57µM
Cc1ccc(-n2nc3c(c2NC(=O)/C=C\c2ccc4c(c2)OCO4)CSC3)cc1	13µM	i	?	i
Cc1ccc(Cl)cc1NC(=O)Nc1nnc(N(C)Cc2ccccc2)s1	nt	i	nt	nt
O=C(Nc1cccc(S(=O)(=O)N2CCCCC2)c1)c1ccccc1NS(=O)(=O)c1ccc(F)cc1	8.3µM	-98	?	12µM
COc1cc(/C=C/c2nc(-c3ccccc3O)n[nH]2)cc(OC)c1OC	?	i	11.2µM	?
Cc1ccccc1OCCN(C#N)c1nc(N(C)C)nc(N(C)C)n1	i	i	i	12µM
N#C/C(=C/c1cn(Cc2ccc(F)cc2)c2ccccc12)C(=O)Nc1cccc(Cl)c1	nt	i	nt	nt
O=C(NCc1ccco1)c1ccc(F)c(S(=O)(=O)N2CCCCC2)c1	?	i	i	?

High-throughput results: PubChem BioAssay, National Center for Advancing Translational Sciences (NCATS)
